# PubChem BioAssay (Tox21)
# Results filed as inconclusive are left out. Entries that show only a call come without a potency. Values without a mark were called inactive. Activity calls are given as the source filed them. Unless noted, calls come from the whole dose curve.
# Experiments:
# [1] = qHTS assay to identify small molecule antagonists of the vitamin D receptor (VDR) signaling pathway - cell viability counter screen (AID 743225; active = well fitted curve in the direction sought with a large enough effect in the repeat runs; an effect the other way counts as inactive or inconclusive; note: nearly all actives have a fitted effect of over 50% in size; note: potency is the fitted concentration of half-maximal effect)
# In short: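 VDR-bla HEK 293T cells, 4 h pre-incubation at 37C, then compound plus 1-alpha,25-dihydroxyvitamin D3 (3 nM final) for 16 h. After the beta-lactamase FRET read, CellTiter-Glo was added to the same wells; luminescence after 30 min at room temperature.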
# [2] = qHTS assay to identify small molecule agonists of the NFkB signaling pathway (AID 1159509; active = well fitted curve in the direction sought with a large enough effect in the signal ratio in the repeat runs, not every such curve was filed as active; the % refers to the signal ratio; note: series mostly up to about 61 µM)
# In short: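 Readout: FRET fluorescence, 405 nm excitation, 460/530 nm emission; beta-lactamase expression disrupts FRET. Cells: ME-180 stably carrying NF-kB-driven bla reporter. Compound exposure 5 hr, 37 C, 5% CO2.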
# [3] = qHTS assay to identify small molecule agonists of the NFkB signaling pathway - cell viability counter screen (AID 1159515); note: nearly all actives have a fitted effect of over 55% in size; note: potency is the fitted concentration of half-maximal effect
# In short: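 Plate 2,000 NFkB-bla ME-180 cells/well; incubate overnight. Add compounds, 5 hr at 37 C. Add FRET substrate, 1.5 hr RT. Add CellTiter-Glo, 30 min RT; read luminescence.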
# [4] = qHTS assay to identify small molecule agonists of the endoplasmic reticulum stress response signaling pathway (AID 1159516; active = well fitted activation curve with a large enough effect in the signal ratio in the repeat runs, not every such curve was filed as active; the % refers to the signal ratio)
# In short: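 Beta-lactamase expression from the ER stress response element in HeLa reporter cells is quantified with the LiveBLAzer B/G FRET substrate, read at 405 nm excitation after 2 hr at room temperature, following 5 hr compound treatment at 37 C.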
# [5] = qHTS assay to identify small molecule antagonists of the retinoid-related orphan receptor gamma (ROR-gamma) signaling pathway - cell viability counter screen (AID 1159520; active = well fitted curve in the direction sought with a large enough effect in the repeat runs; an effect the other way counts as inactive or inconclusive; note: nearly all actives have a fitted effect of over 50% in size; note: potency is the fitted concentration of half-maximal effect)
# In short: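 Tet-on ROR gamma CHO cells (1,000/well) were plated 4 hr, given compounds in DMSO for 2 hr at 37 C, then induced with 1 uM final doxycycline for 16 hr. Viability was read as ATP by CellTiter-Glo luminescence after 30 min.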
# [6] = qHTS assay to identify small molecule agonists of the AP-1 signaling pathway - cell viability counter screen (AID 1159525); note: nearly all actives have a fitted effect of over 55% in size
# In short: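 Each titration point was normalised to DMSO and tetra n-octyl ammonium bromide controls. The read was Cell Titer Glo luminescence after 30 min at RT, following 5 h compound exposure of ME-180 AP-1-bla cells at 37 °C.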
# [7] = qHTS assay to identify small molecule agonists of the AP-1 signaling pathway (AID 1159526)
# [8] = target: Retinoic acid receptor RXR-alpha (Homo sapiens) (UniProt P19793); assay: qHTS assay to identify small molecule agonists of the RXR signaling pathway (AID 1159527); note: nearly all actives have a fitted effect of over 35% in size; note: potency is the fitted concentration of half-maximal effect
# In short: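 GeneBLAzer RXR-alpha-UAS-bla HEK 293T cells in medium with 2% charcoal-stripped FBS, pre-incubated 5 hr at 37 C, then exposed to compounds 16 hr. Beta-lactamase reporter read by FRET substrate, 2 hr room temperature, 460/530 nm emission.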
# [9] = target: Nuclear receptor ROR-gamma (Homo sapiens) (UniProt P51449); assay: qHTS assay to identify small molecule antagonists of the retinoid-related orphan receptor gamma (ROR-gamma) signaling pathway (AID 1159521; active = well fitted curve in the direction sought with a large enough effect in the repeat runs; an effect the other way counts as inactive or inconclusive; note: nearly all actives have a fitted effect of over 50% in size; note: potency is the fitted concentration of half-maximal effect)
# In short: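 Tet-on RORγ CHO cells carrying a ROR response element–luciferase reporter were pretreated with compounds for 2 h, then induced with 1 uM (final) doxycycline hyclate for 16 h at 37 C. Antagonism was read as decreased ONE-Glo luminescence.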
# Sequence of Retinoic acid receptor RXR-alpha (Homo sapiens) (P19793 whole entry, looked up): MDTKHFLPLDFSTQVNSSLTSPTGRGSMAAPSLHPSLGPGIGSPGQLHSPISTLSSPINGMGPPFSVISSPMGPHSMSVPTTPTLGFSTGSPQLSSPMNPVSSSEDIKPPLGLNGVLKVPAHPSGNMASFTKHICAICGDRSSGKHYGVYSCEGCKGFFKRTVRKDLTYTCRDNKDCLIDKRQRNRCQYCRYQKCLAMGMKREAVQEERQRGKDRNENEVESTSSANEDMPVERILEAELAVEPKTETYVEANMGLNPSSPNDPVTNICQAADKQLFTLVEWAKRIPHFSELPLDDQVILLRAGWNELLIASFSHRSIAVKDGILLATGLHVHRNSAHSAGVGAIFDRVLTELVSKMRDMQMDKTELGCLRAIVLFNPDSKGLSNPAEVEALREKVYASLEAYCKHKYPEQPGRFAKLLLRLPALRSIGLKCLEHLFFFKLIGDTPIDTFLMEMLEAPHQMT
SMILES,Potency [1],outcome [2],Potency [3],Potency [4],Potency [5],Potency [6],outcome [7],Potency [8],Potency [9]
Cc1cc([N+](=O)[O-])ccc1N,inactive,inactive,inactive,inactive,inactive,inactive,inactive,–,–
CC(C)CC(O)CC(C)C,inactive,inactive,inactive,inactive,–,inactive,inactive,inactive,–
COC(C)(C)OC,–,inactive,inactive,inactive,–,inactive,inactive,inactive,–
CN(C)CC/C=C1\c2ccccc2Sc2ccc(Cl)cc21,–,inactive,inactive,inactive,–,inactive,–,–,–
CCN(CC)C(=O)/C(C#N)=C/c1cc(O)c(O)c([N+](=O)[O-])c1,inactive,inactive,inactive,inactive,inactive,inactive,inactive,–,–
Cc1ccc(N(CCO)CCO)cc1,inactive,inactive,inactive,inactive,–,inactive,inactive,inactive,–
CCCCCCC(O)CCCCCCCCCCC(=O)OC (stereo not given),inactive,inactive,inactive,inactive,inactive,inactive,–,inactive,–
c1ccc(CCCc2ccncc2)cc1,inactive,inactive,inactive,inactive,–,inactive,inactive,–,inactive
CCNc1nc(N)nc(Cl)n1,inactive,inactive,inactive,inactive,–,inactive,inactive,5.49 µM (active),–
CC(C)COC(=O)c1ccc(O)cc1,inactive,inactive,inactive,inactive,–,inactive,–,inactive,inactive
CC(=O)C(=O)CC(C)C,inactive,inactive,inactive,inactive,–,inactive,inactive,inactive,inactive
CCC1CCC(CCC(=O)O)C1 (stereo not given),–,inactive,inactive,inactive,–,inactive,inactive,–,inactive
C[C@@H]1[C@H](O)[C@@H](C)/C=C/C=C\C=C\C=C\C=C\C=C\C=C\[C@H](O[C@@H]2O[C@H](C)[C@@H](O)[C@H](N)[C@@H]2O)C[C@@H]2O[C@](O)(C[C@@H](O)C[C@@H](O)[C@H](O)CC[C@@H](O)C[C@@H](O)CC(=O)O[C@H]1C)C[C@H](O)[C@H]2C(=O)O (stereo in doubt),inactive,inactive,inactive,inactive,inactive,inactive,–,inactive,–
C=C(C)c1ccccc1,inactive,inactive,inactive,inactive,inactive,inactive,inactive,–,–
O=c1[nH]c2cc(C(F)(F)F)c(N3CCOCC3)cc2n(CP(=O)(O)O)c1=O,inactive,inactive,inactive,inactive,–,inactive,inactive,–,inactive
Nc1ccc(F)cc1,inactive,inactive,inactive,inactive,–,inactive,inactive,–,inactive
O=P(O)(O)Oc1ccccc1,inactive,inactive,inactive,inactive,–,inactive,inactive,inactive,inactive
O=C(O)c1cc(Cl)cc(Cl)c1O,inactive,inactive,inactive,inactive,–,inactive,inactive,inactive,–
Nc1nc(-c2ccc([N+](=O)[O-])cc2)cs1,inactive,inactive,inactive,inactive,–,inactive,inactive,inactive,inactive
BrC(Br)C(Br)Br,inactive,inactive,inactive,inactive,–,inactive,inactive,–,inactive
COc1ccc(C2C(=O)c3ccccc3C2=O)cc1,inactive,inactive,inactive,inactive,–,–,inactive,inactive,inactive
CCCCCCCC(=O)Oc1c(Br)cc(C#N)cc1Br,–,inactive,inactive,inactive,–,inactive,inactive,–,48.4 µM (active)
CC(C)N=C=NC(C)C,inactive,inactive,inactive,inactive,–,inactive,inactive,inactive,inactive
CN1CCCN(C(c2ccccc2)c2ccc(Cl)cc2)CC1 (stereo not given),21.3 µM (active),inactive,12 µM (active),inactive,–,inactive,–,–,26.6 µM (active)
CSCC[C@H](NC(=O)[C@H](Cc1c[nH]c2ccccc12)NC(=O)CCNC(=O)OC(C)(C)C)C(=O)N[C@@H](CC(=O)O)C(=O)N[C@@H](Cc1ccccc1)C(N)=O,inactive,inactive,inactive,inactive,–,inactive,inactive,inactive,inactive
COc1ccc(-c2cc(=S)ss2)cc1,inactive,inactive,inactive,inactive,inactive,inactive,–,–,–
Cc1cn([C@H]2C[C@H](F)[C@@H](CO)O2)c(=O)[nH]c1=O,inactive,inactive,inactive,inactive,–,inactive,inactive,inactive,inactive
Cc1c(C2(c3cc(Br)c(O)c(Br)c3C)OS(=O)(=O)c3ccccc32)cc(Br)c(O)c1Br,inactive,inactive,37.7 µM (active),inactive,3.74 µM (active),–,inactive,–,–
COC(=O)C1=C(C)NC(C)=C(C(=O)OC(C)(C)CN(C)CCC(c2ccccc2)c2ccccc2)C1c1cccc([N+](=O)[O-])c1 (stereo not given),inactive,inactive,inactive,inactive,–,inactive,inactive,–,11.9 µM (active)
